Measured values reported in PubChem BioAssay AID493078 (National Center for Advancing Translational Sciences (NCATS), 2011).
This is one part of the list. Inconclusive results are not listed. The source made the active and inactive calls. Calls come from the whole dose curve; as a rule, active = well fitted activation curve with a large enough effect; inconclusive = small, poorly fitted or top-dose-only effect; inactive = flat fitted curve, though single readings scatter.

Each molecule was assayed against Thyrotropin-releasing hormone receptor (Homo sapiens) (UniProt P34981) (assay: qHTS for Small Molecule Agonists and Allosteric Enhancers of Human TRH Receptor: Confirmation Screen for Agonists). Settings: TRHR-expressing cells, agonist activation read-out; series mostly up to 46.1 µM; activation: at the top concentration.
Excerpt: NIH Chemical Genomics Center [NCGC]
NIH Molecular Libraries Probe Centers Network [MLPCN]
Assay Submitter (PI): Marvin Gershengorn
This project aims to identify small drug-like molecules that activate (agonists) the thyrotropin releasing hormone (TRH) receptor (TRHR) or enhance its TRH-stimulated activity (allosteric enhancers). TRHR, a drug-accessible cell surface receptor expressed in specific brain regions, and its ligand TRH have been implicated in several central nervous system disorders, including depression and anxiety. Small molecule TRHR agonists or allosteric enhancers that are metabolically stable and able to cross the blood-brain barrier might serve as probes to elucidate the roles of brain TRH receptors in animal models, and might be valuable as lead compounds for the development of drugs to treat patients with central nervous system disorders.
Upon TRHR-Gq activation in TRHR cells, intracellular calcium is released from stores in the endoplasmic reticulum.
For the HTS assay freshly prepared cells are plated at a density of 2000/well in 3 ul of complete DMEM medium containing 10% serum in 1536-well plates and cultured over night at 37 C in a humidified incubator with 5% CO2. The next day, 2 ul of a no wash calcium dye (ABD Bioquest) was added to the cells and plates were incubated at room temperature for 1 hour. For the assay, assay plates were loaded into the FDSS kinetic plate reader. A 10 cycle (1 second/cycle) baseline measurement is taken and then the FDSS online 1536 pintool delivers 23 nl of compound library (as well as TRH controls) to the plate. The plate is measured for kinetically at 1 cycle/sec for 180 seconds and is considered to be the agonist portion of the assay (eg, compounds which activate a positive calcium response during this portion are flagged as potential agonists). Following the 180 second read, 1 ul of either an EC20 (positive modulation assay) is delivered by an onboard pipette head. Measurements are taken kinetically for an additional 180 seconds.
TRHR FDSS Screening Protocol
1. Reagent, 3 uL 2000 cells/well 1536 TC treated Black plate in media containing 10% FCS
2. Time, 18 hours, 33.5C 5% CO2 (cells grown at 37C)
3. Reagent, 2 uL ABD fluo-8 Ca dye
4. Time, 30 min-1.5hrs hours, Room temp (6 plates/batch)
5. Detector, EX 480/EM 530C, FDSS 10 cycles baseline (1sec/cycle)
6. Compound, 23 nL of stock solution from library
7. Detector, EX 480/EM 530C, FDSS 230 cycles (1sec/cycle) Agonist mode
8. Compound, 1 ul EC20 of TRH made up in HEPES HBSS, 10 nM final
9. Detector, EX 480/EM 530C, FDSS 100 cycles (1sec/cycle) Potentiator mode
Note: 0% is about no effect; nearly all actives have a fitted effect of over 75% in size.

Thyrotropin-releasing hormone receptor (Homo sapiens), sequence (P34981 whole entry, looked up): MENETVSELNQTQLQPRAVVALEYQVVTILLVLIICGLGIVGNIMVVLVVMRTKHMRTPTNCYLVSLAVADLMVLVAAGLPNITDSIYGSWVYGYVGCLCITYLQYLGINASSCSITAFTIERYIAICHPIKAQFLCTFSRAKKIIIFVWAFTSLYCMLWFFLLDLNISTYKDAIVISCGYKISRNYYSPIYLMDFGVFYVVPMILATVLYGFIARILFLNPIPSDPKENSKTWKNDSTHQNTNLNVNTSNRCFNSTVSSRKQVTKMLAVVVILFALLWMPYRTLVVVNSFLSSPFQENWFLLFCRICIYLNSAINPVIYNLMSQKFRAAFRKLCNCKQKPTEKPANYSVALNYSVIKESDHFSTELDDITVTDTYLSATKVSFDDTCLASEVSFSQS

Row | Compound | activation
1 | CCOc1ncccc1C(=O)OCC(=O)N1c2ccccc2CC1C (stereo unspecified) | -0.311% (inactive)
